FBW7 activator: FBW7 E3 ligase activators, primary screen, biochemical, AlphaScreen, human; AlphaScreen FBW7–phospho-cyclin E peptide binding, activator screen; normalized activity (activation), % at 26.1 µM; F-box/WD repeat-containing protein 7 (Homo sapiens), Q969H0; 650,000 compounds, 0.13% hits; in the data active means normalized activity above about 1.9%;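 further: purified mutant Fbw7 with reduced substrate affinity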
Target sequence (Q969H0 whole entry, looked up): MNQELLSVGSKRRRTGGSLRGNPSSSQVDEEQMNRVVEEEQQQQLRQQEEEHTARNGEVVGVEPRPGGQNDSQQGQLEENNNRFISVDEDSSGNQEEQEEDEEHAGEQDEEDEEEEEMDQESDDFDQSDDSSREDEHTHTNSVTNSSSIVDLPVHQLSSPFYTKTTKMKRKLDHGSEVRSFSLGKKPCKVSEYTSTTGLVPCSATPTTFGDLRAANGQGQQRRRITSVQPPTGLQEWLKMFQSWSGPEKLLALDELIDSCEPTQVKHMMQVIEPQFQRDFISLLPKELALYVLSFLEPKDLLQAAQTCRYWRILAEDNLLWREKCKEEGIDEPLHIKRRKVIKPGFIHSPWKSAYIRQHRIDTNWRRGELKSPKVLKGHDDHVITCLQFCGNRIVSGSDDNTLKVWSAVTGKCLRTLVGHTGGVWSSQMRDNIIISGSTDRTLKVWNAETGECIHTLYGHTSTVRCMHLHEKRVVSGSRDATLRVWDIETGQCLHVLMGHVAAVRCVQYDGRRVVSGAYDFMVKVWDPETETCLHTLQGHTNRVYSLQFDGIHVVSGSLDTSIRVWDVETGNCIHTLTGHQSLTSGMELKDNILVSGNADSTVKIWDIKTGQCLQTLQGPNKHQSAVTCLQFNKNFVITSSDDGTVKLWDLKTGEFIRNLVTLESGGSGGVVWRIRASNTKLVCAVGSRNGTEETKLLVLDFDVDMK
GPR151 activ: activators of human GPR151, primary screen, cell-based, PathHunter beta-arrestin, luminescence; G-protein coupled receptor 151 (Homo sapiens), Q8TDV0; PathHunter beta-arrestin GPR151 cells; activation, % at 11.2 µM; 650,000 compounds, 1% hits; AID 1508602, 2020; in the data active means activation above about 4.9%
MITF inh: MITF inhibitors, primary screen, biochemical, AlphaScreen, human; Microphthalmia-associated transcription factor (Homo sapiens), O75030; AlphaScreen MITF homodimerization, bead proximity signal; inhibition, % at 2.6 µM; 650,000 compounds, 0.91% hits; AID 1259374, 2018; in the data active means inhibition above about 50%
TEAD-YAP block: TEAD-YAP interaction inhibition, primary screen, TEAD-YAP interaction inhibitor project, luminescence, HEK-TIYL cells. TEAD-Gal4/YAP UAS-luciferase luminescence. inhibition, % at 9.12 µM. 640,000 compounds, 1.4% hits; in the data active means inhibition above about 32%
Hits are given with their value; – = inactive. The list is not random: actives were taken first. Their share in the collection is about 3.5%.

SMILES	FBW7 activator	GPR151 activ	MITF inh	TEAD-YAP block
Cc1cc2cc3c(N)c(C(=O)Nc4nc(C)c(C)s4)sc3nc2cc1C	46	–	–	–
Cc1ccc(S(=O)(=O)NC(=O)Nc2ccc(-c3nc4ccc(C)cc4s3)cc2)cc1	–	–	–	91
CCCCCCOc1ccc(NC(=O)/C(=C\c2ccc(N(C)C)cc2)NC(=O)c2ccccc2Br)cc1	–	–	–	–
CCOC(=O)C1=C(O)/C(=C/c2ccccc2)SC1=Nc1ccccc1	–	–	–	–
COc1ccc2cc3cc(C(=O)NC4CC4)sc3nc2c1	–	–	–	74
COc1ccccc1OCC(=O)NCC(c1ccsc1)N1CCCC1 (stereo not drawn)	–	–	–	–
O=C1c2ccccc2C(=O)c2c(O)c([N+](=O)[O-])cc(O)c21	–	–	–	–
CCn1c(Cc2ccccc2)nnc1SCC(=O)NC(C)(C)C	–	–	–	–
COc1cc(Nc2nc(NCCO)c3ncn(-c4ccccc4)c3n2)cc(OC)c1OC	–	–	–	–
CNC(=O)c1cc(Br)cc(S(=O)(=O)N2CCC(C)CC2)c1	–	–	–	–
COCCC(=O)NC(C)c1nnc2n1CCN(Cc1ccccc1)CC2 (stereo not drawn)	–	–	–	–
CCOCCOC(=O)c1[nH]c2c(c1C)C(=O)CC(c1cccs1)C2 (stereo not drawn)	–	–	–	54.0
CCC(C(=O)NCCCOC)n1c2ccccc2c2cn[nH]c(=O)c21 (stereo not drawn)	–	–	–	–
Clc1ccc(OCc2nc(-c3ccccn3)no2)c(Cl)c1	–	–	–	36
CC(C)n1cnc2c(NCc3nc4ccccc4[nH]3)nc(N3CCC(N4CCOCC4)CC3)nc21	–	–	–	63.0
COc1cc(Nc2nc(Nc3ccccc3)c3ncn(-c4ccsc4)c3n2)cc(OC)c1OC	–	–	–	–
Cc1sc2ncnc(SCc3cc(=O)oc4cc(O)c(O)cc34)c2c1C	–	–	64	–
COc1cc(OC)c(OC)cc1CNc1ccc(F)c(F)c1	–	–	–	–
Cc1ccc(OC(=O)c2ccccc2Cl)c(-n2nc3ccccc3n2)c1	7.6	–	–	–
O=C(c1ccccc1)N1CCN(CC2CC3C=CC2C3)CC1 (stereo not drawn)	–	–	–	–
CCOc1ccc(NC(=O)C(CC(=O)O)C2CCCO2)cc1 (stereo not drawn)	–	–	–	–
COCCn1c(CCC(=O)NCCc2ccc(SC)cc2)nc2cccnc21	–	–	–	–
COc1ccccc1NC(=O)Cn1cnc2sc(C(=O)N3CCN(c4ccccc4OC)CC3)c(C)c2c1=O	2.1	–	–	–
Cc1cccc(NC(c2cccc(Cl)c2)c2ccc3cccnc3c2O)n1 (stereo not drawn)	–	–	–	48
COc1cc(-c2cnc3c(Nc4ccc(Cl)cc4)nccn23)cc(OC)c1OC	–	–	–	–
SMILES	FBW7 activator	GPR151 activ	MITF inh	TEAD-YAP block
COc1cccc(C2C(C(C)=O)=C(O)C(=O)N2c2nc3ccccc3s2)c1 (stereo not drawn)	–	–	–	–
Fc1cc(-c2nc(Nc3ccc(-n4cnc(-c5ccccn5)n4)cc3)ncc2F)cc(N2CCOCC2)c1	–	–	–	58.4
CC(C(=O)Nc1nc2c(s1)CCCC2)N1C(=O)c2ccccc2C1=O (stereo not drawn)	–	–	–	–
COc1ccc(OC)c(NC(=O)Nc2ccccc2OC(F)F)c1	–	–	–	–
COc1ccc(OC)c(NC(=O)c2sc3ncn(CC(=O)Nc4cccc(C(F)(F)F)c4)c(=O)c3c2C)c1	–	–	–	–
COc1ccc(CNC(=O)CCCn2c(SCC(=O)Nc3ccc(OC)cc3OC)nc3cc4c(cc3c2=O)OCO4)cc1	–	–	–	–
c1ccc(C2CCC(N3CCN(C4CCCCC4)CC3)CC2)cc1 (stereo not drawn)	–	–	–	–
C=CCNC(=O)c1cc(-c2ccc3c(c2)OCO3)on1	–	–	–	–
O=C(Nc1cccc(C(=O)N2CCN(Cc3ccc4c(c3)OCO4)CC2)c1)c1ccccc1	–	–	–	–
Cc1cccc(NC(c2ccncc2)c2ccc3cccnc3c2O)n1 (stereo not drawn)	–	–	113	68
Oc1ccc(C2=Nn3c(nnc3-c3ccccc3Br)SC2)cc1O	–	–	–	52
O=C(NNC(=O)c1cc2cc(Br)ccc2oc1=O)c1ccc(O)cc1O	–	–	–	34
O=C(NCCCN1CCCCC1)NC1CC(=O)N(c2ccc(F)cc2)C1 (stereo not drawn)	–	–	–	–
O=C(Nc1ccc(O)cc1)c1cc2ccccn2n1	–	–	–	56
COc1cccc(NC(=O)CSc2nc3ccccc3c3nc(CCN4CCCCC4)nn23)c1	–	–	–	–
CC(=NCCO)c1c(-c2ccccc2)[nH]n(-c2nc3ccccc3s2)c1=O	–	–	–	–
O=C(c1ccc(Cn2nnc3ccccc3c2=O)cc1)N1CCc2ccccc2C1	–	–	–	–
O=C(/C=C/c1ccccc1)N1CCN(Cc2nc(-c3ccc(F)cc3)cs2)CC1	–	–	–	39
Cc1ccc(-c2c(Nc3ccc(C)c(F)c3)c(=O)c2=O)cc1	–	–	–	–
CC1CN(C(=O)c2c(NC(=O)c3ccccc3Cl)sc3c2CCC(C(C)(C)C)C3)CC(C)O1 (stereo not drawn)	–	–	–	73
O=C(NCc1nnc(SCc2cccc(F)c2)o1)c1ccccc1	–	–	–	55.7
COc1ccc(C(=O)n2nc(N)c3cc4ccc(C)cc4nc32)cc1OC	–	–	–	–
CCCCCOc1ccc(NC(=O)CSc2cccc3cccnc23)cc1	–	–	–	37
Cc1nc2ccc(-c3cnn(-c4cccc(N5CCOCC5)c4)c3)cc2c(=O)n1C	–	–	–	87.1
N#Cc1ccc(Oc2ccc(N3C(=O)C4C5C=CC(C5)C4C3=O)cc2)cc1C#N (stereo not drawn)	–	–	–	40
SMILES	FBW7 activator	GPR151 activ	MITF inh	TEAD-YAP block
CCN(CC)C(=O)COc1ccc2c(C)cc(=O)oc2c1C	–	–	–	–
COc1cc2nc(Nc3ccccc3)nc(Nc3ccccc3)c2cc1OC	–	–	–	–
Nc1c(S(=O)(=O)O)cc(Nc2ccc(Nc3nc(Cl)nc(Nc4ccc(S(=O)(=O)O)cc4)n3)c(S(=O)(=O)O)c2)c2c1C(=O)c1ccccc1C2=O	–	–	61	–
O=C(CSc1nnc(-c2ccccc2O)n1-c1ccccc1)Nc1nccs1	–	–	–	53.9
Cc1ccc(-c2csc(NC(=O)c3cccc(Oc4ccccc4)c3)n2)cc1	–	–	–	–
O=C(N/N=C/c1ccccc1O)c1n[nH]c2c1CCCC2	–	–	–	32.9
COc1ccc(-c2noc(CN(C(=O)c3ccc(OC)c([N+](=O)[O-])c3)C(C)C)n2)cc1	–	–	–	–
OCCCNc1cc(-c2ccccc2)nc(-c2ccccn2)n1	–	–	–	78
COc1cc(Nc2nccn3c(-c4cccc(N)c4)cnc23)cc(OC)c1OC	–	–	–	43

Bioassay records as filed in PubChem BioAssay.
